Screens: PubChem, National Center for Advancing Translational Sciences (NCATS)
ELG1 DNA repair = qHTS screen for small molecules that inhibit ELG1-dependent DNA repair in human embryonic kidney (HEK293T) cells expressing luciferase-tagged ELG1; HEK293T ELG1-luciferase reporter, luminescence, 16 h; DNA damage induced by 5-fluorouridine; Potency, µM (doses to about 46.1 µM), inactives show at the top dose activity change, negative = inhibition, usual class: inhibitors; actives 2.3% (n = 330,000); further: potency means the concentration at half of the fitted maximal effect; nearly all actives have a fitted effect of over 55% in size
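5-Fluorouridine DNA damage + compound/DMSO, 2,000 cells/well, 16 h, 37 °C/5% CO2. ONE-Glo, 30 min RT, luminescence. Readout = decrease in reporter signal.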
IL-1B inflam inh = qHTS for Inhibitors of Inflammasome Signaling: IL-1-beta AlphaLISA Primary Screen; THP-1 LPS/ATP IL-1B secretion, AlphaLISA, 16 h; hits give low values; activity change, % at 57.5 µM; actives 4.7% (n = 360,000); in the data active means activity change below about -50%; inconclusive means mostly about -30% to -49%
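Secreted IL-1B measured by AlphaLISA bead assay after 16 h compound exposure of THP-1 cells; compounds (final up to 57.5 uM) added 1 h before LPS (250 ng/mL) and ATP (1.25 mM) stimulation; lower signal means less secretion.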
HT1080 IDH1KD tx = qHTS for induction of synthetic lethality in tumor cells producing 2HG: qHTS for the HT-1080-IDH1KD cell line; Potency, µM (titrated, usually from 46.1 µM), for inactives: at the highest dose activity, negative = toxicity, most hits filed as cytotoxic; HT-1080 IDH1 knockdown viability, ATP luminescence, 48 h; actives 2% (n = 360,000);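 further: potency means the concentration at half of the fitted maximal effect; 0% = DMSO wells and -100% = cell-free medium wells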
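% activity derives from luminescence (CellTiter-Glo), normalised to DMSO and no-cell wells. HT-1080-IDH1KD cells, 750/well, had 48 h compound exposure at 37 °C.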
HT1080NT lethal = qHTS for induction of synthetic lethality in tumor cells producing 2HG: qHTS for the HT-1080-NT fibrosarcoma cell line | HT-1080-NT fibrosarcoma viability, CellTiter-Glo ATP luminescence, 48 h | Potency, µM (series often up to 46.1 µM), inactives show at the highest dose activity, negative = less viability, usual class: cytotoxic | actives 1.6% (n = 360,000);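 further: NT is the 2HG producing partner of a matched IDH1 knockdown line; potency means the concentration at half of the fitted maximal effect; 0% = DMSO-treated cells and -100% = media-only wells without cells; nearly all actives have a fitted effect of over 55% in size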
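A 48-hour cytotoxicity screen used HT-1080-NT cells plated 2 hours before compound delivery. ATP-based CellTiter-Glo luminescence measured viability, normalized to DMSO and no-cell controls.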
DT40 TDP1 no CPT = qHTS for Inhibitors of human tyrosyl-DNA phosphodiesterase 1 (TDP1): qHTS in cells in absence of CPT; Potency, µM (highest dose often 46.2 µM), inactives show at the highest dose activity change, negative = growth inhibition, hits mostly inhibitors; actives 15% (n = 420,000); DT40 Tdp1-/- hTDP1 cells, no CPT, ATP luminescence, 48 h; further: potency means the concentration at half of the fitted maximal effect; nearly all actives have a fitted effect of over 55% in size
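Compound effects on proliferation are scored in DT40 Tdp1-/-;hTDP1 cells in the absence of CPT. ATP levels (CellTiter-Glo luminescence) are recorded after a ≥48 hr, 37 °C incubation.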
DT40 TDP1 CPT = qHTS for Inhibitors of human tyrosyl-DNA phosphodiesterase 1 (TDP1): qHTS in cells in presence of CPT | actives 12% (n = 420,000) | Potency, µM (series often up to 46.2 µM), without a hit: at the top dose activity change, negative = growth inhibition, usual class: inhibitors | chicken DT40 Tdp1-/-;hTDP1 cells + 20 nM CPT, ATP luminescence, 48 h; further: potency means the concentration at half of the fitted maximal effect; nearly all actives have a fitted effect of over 55% in size
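Cell growth measured by CellTiter-Glo luminescence after a minimum 48 h, 37 C compound exposure with 20 nM CPT in Tdp1-knockout DT40 cells stably expressing hTDP1, seeded 400/well; qHTS titration format.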
Numbers without * were called inactive; ? = inconclusive; nt = not tested or not shown; [ ] = remark or other dose. In the library only some 19% were active in any assay of this set; here they are far more common. Unless noted, the call rests on the fitted dose curve; in most records, active means well fitted curve in the direction sought with a large enough effect; inconclusive means small, poorly fitted or top-dose-only effect, or another doubt; inactive means no such curve, though single readings can be large; an effect the other way counts as inactive or inconclusive. Unless noted, on the % scale 0 is the no-effect control and ±100 the full control effect.

SMILES	ELG1 DNA repair	IL-1B inflam inh	HT1080 IDH1KD tx	HT1080NT lethal	DT40 TDP1 no CPT	DT40 TDP1 CPT
O=C1CCC[C@@H]2[C@H]3CCC[N+]4([O-])CCC[C@@H](CN12)[C@@H]34 (some centres undefined)	19.8%	3.8	-0.3%	1.4%	3.5%	11.2%
C/C(=C\c1ccco1)C1C(C#N)=C(N)OC2=C1C(=O)CC(C)(C)C2 (centres undefined)	-2.8%	-0.8	7.2%	3.2%	?	25.9µM*
CCOC(=O)C1CCN(C(=O)c2sc3ncnc(N4CCC(C)CC4)c3c2C)CC1	23.1µM*	-29.6	-23.0%	-14.2%[9.24 µM]	?	?
COc1cccc(-c2nn(C)c3sc(C(=O)N4CCOCC4)cc23)c1	18.4µM*	-4.9	-13.4%	-7.0%	?	-26.3%
COc1ccccc1CNC(=O)c1cc2c(=O)oc3ccc(C)cc3c2s1	nt	nt	nt	nt	?	3.1%
COCCN(CC(=O)NC1CCCCC1)C(=O)/C=C/C(=O)c1ccc(OC)cc1O	16.1%	-101.2*	?	23.1µM*	2.31µM*	2.06µM*
CC(C)N1CN(c2ccccc2)C(=S)N(c2ccccc2)C1	?	11.1	17.8%	9.1%	23.1µM*	?
COc1ccc(CCNC(=O)c2ccc(Cn3c(=O)c4ccccc4n(Cc4cccc(F)c4)c3=O)cc2)cc1OC	nt	nt	nt	nt	16.4µM*	16.4µM*
CCOC(=O)c1cnc2c(OC)cccc2c1Nc1ccc2c(c1)OCCO2	?	5.1	12.1%	0.6%	?	?
CNC(=O)C[C@H]1C(=O)N(Cc2ccccc2)C[C@@H]1Cc1ccccc1	nt	22.9	11.7%	6.8%	6.2%	-2.6%
CC1(C(=O)Nc2ccc(Cl)c(C(F)(F)F)c2)Cc2c(-c3ccc4c(c3)OCO4)ccnc2O1 (centres undefined)	nt	-7.8	?	?	?	?
C/C(=N\Nc1ccccn1)c1ccc(N2CCOCC2)cc1	?	-4.5	1.1%	4.1%	?	?
CC(C)c1ccccc1-n1c(SCc2cc(=O)oc3ccc4ccccc4c23)nnc1-c1cccnc1	23.1µM*	-50.8*	?	-25.6%	14.6µM*	?
CCCN(C(=O)CCl)C1=CCCCC1	-12.2%	-87.4*	?	10.3µM*	13µM*	18.4µM*
O=[N+]([O-])c1ccc(N2CCN(S(=O)(=O)c3ccc(Cl)c(Cl)c3)CC2)cc1NCCN1CCOCC1	0.0%	8.2	-1.2%	-3.1%	8.2µM*	?
CC(C)(C)OC(=O)C[C@H]1C/C=C\C[C@@H](CC(=O)N[C@H](CO)Cc2ccccc2)C(=O)NC[C@H](c2ccccc2)OC1=O	?	-3.4	3.1%	8.2%	23.1µM*	?
N#Cc1nc(-c2ccc(OCc3ccccc3Cl)cc2)oc1NCCCn1ccnc1	17.4%	nt	nt	nt	nt	nt
O=C(CCc1nnc(CCCCc2ccccc2)o1)NCCCc1cccnc1	15.6%	-2.6	-21.0%	-18.3%	?	?
Cc1ccc(S(=O)(=O)Nc2cc(C(C(=O)OC(C)C)C(=O)C(F)(F)F)c(O)c3ccccc23)c(C)c1 (centres undefined)	?	-2.2	?	?	?	?
COc1ccccc1NC(=O)N(Cc1ccco1)Cc1cc2c(C)ccc(C)c2[nH]c1=O	5.17µM*	4.8	11.6%	15.3%	-3.1%	0.6%
COc1ccc(CNC(=O)COC(=O)CCn2c(C)csc2=O)cc1OC	0.8%	4.2	13.7%	16.6%	-25.4%	-10.1%
C/C(=N\NC(=O)c1cc(C)oc1C)c1ccc(C)c([N+](=O)[O-])c1	11.8%	1.4	0.5%	13.2%[9.24 µM]	?	?
CCOC(=O)c1cnc2ccc(OCC)cc2c1N(C)Cc1ccccc1	?	-71.1*	?	?	23.1µM*	?
N#C/C(=C(/O)c1ccc(Cl)cc1)c1nc2ccccc2[nH]1	17.3%	-1.0	1.2%	2.8%	11.6%	-1.9%
Cc1ccc(-c2nc3ccccc3s2)cc1NC(=S)NC(=O)c1cccc2ccccc12	?	0.0	10.5%	13.3%	?	?
SMILES	ELG1 DNA repair	IL-1B inflam inh	HT1080 IDH1KD tx	HT1080NT lethal	DT40 TDP1 no CPT	DT40 TDP1 CPT
Cc1oc(-c2ccc(C(=O)NCc3ccc(F)cc3)cc2)nc1CS(=O)c1ccccc1 (centres undefined)	nt	nt	nt	nt	20.6µM*	?
Cc1ccc(S(=O)(=O)N(C)C)cc1NC(=O)COC(=O)C1=COCCO1	-2.7%	20.3	3.9%	3.4%	-8.8%	16.3%
O=C(C[C@H]1C/C=C\C[C@@H](Cc2ccc(F)cc2)C(=O)O[C@H](c2ccccc2)CNC1=O)N[C@@H](CO)Cc1ccccc1	?	21.0	10.3%	-9.5%	?	-21.6%
COc1ccc(S(=O)(=O)NCC(c2cccs2)S(=O)(=O)c2ccc(C)cc2)cc1F (centres undefined)	nt	nt	nt	nt	16.4µM*	?
CCOC(=O)C[N+](CC)(CC)CC#Cc1ccccc1	-0.8%	22.1	0.0%	5.6%	-7.2%	8.6%
CCOc1ccc(S(=O)(=O)N(CC(=O)NCc2cccnc2)c2ccc(F)cc2)cc1	?	5.9	1.6%	-11.0%	18.4µM*	?
COc1ccccc1N1CCN(c2ccc3c(c2)S(=O)(=O)c2cccc(C(=O)NCC4CC4)c2C3=O)CC1	nt	-14.4	-9.1%	-5.8%	7.31µM*	18.4µM*
COc1ccccc1C(=O)NCCC(=O)NCC(c1ccc(F)cc1)N1CCOCC1 (centres undefined)	7.7%	9.6	8.8%	10.5%	-4.6%	9.3%
CCCOc1ccc(OC(=O)c2cn(-c3ccc(OC)cc3)c(=O)c3ccccc23)cc1	nt	nt	nt	nt	16.4µM*	?
Cc1ccc(CNC(=O)c2cc(NS(=O)(=O)c3ccc(C)cc3)ccn2)cc1	nt	nt	nt	nt	8.0%	4.6%
CCOC(=O)C1=C(c2ccccc2)Nc2ncnn2C1c1ccc(C(=O)O)cc1 (centres undefined)	0.0%	-8.0	20.2%	23.1%	-7.0%	-22.4%
C/C(=N\NC(=O)C(C)n1nc(C)c([N+](=O)[O-])c1C)c1ccccc1O (centres undefined)	-12.0%	49.1	9.2µM*	?	1.84µM*	4.11µM*
COc1ccc(N(C(=O)c2snc(C(N)=O)c2N)C(C(=O)NCc2ccccc2)c2ccc(F)cc2)c(OC)c1 (centres undefined)	?	?	?	?	?	25.9µM*
CC[C@@H]1[C@H]2CCCC(=O)N3CC[C@@H](C[C@@H]1Nc1ccccc1)[C@@H]23	-14.1%	36.9	15.3%	?	17.8µM*	?
COc1cc(C2NC(=O)NC(C)=C2C(=O)OC(C)(C)C)ccc1OCC(N)=O (centres undefined)	1.9%	5.1	0.7%	-1.5%	10.6%	3.0%
O=C(COC(=O)c1ccc[n+]([O-])c1)Nc1ccc([N+](=O)[O-])cc1Cl	?	11.8	1.6%	0.0%	-2.2%	-3.9%
CCCC1CC(C)(c2csc(Nc3ccc(OCC)cc3)n2)OC1=O (centres undefined)	-7.4%	-1.9	-23.4%	-24.9%	14.6µM*	13µM*
CC12CCC(C(=O)N(Cc3ccccc3)Cc3ccccc3)(OC1=O)C2(C)C (centres undefined)	?	-2.4	-14.1%	-7.3%	?	18.4µM*
O=S(=O)(c1ccccc1)N(Cc1nc(-c2ccccc2)no1)C1CCCCC1	-18.6%	-7.7	-0.7%[9.24 µM]	-9.3%	20.6µM*	?
O=C(Nc1ccccc1)C1=C[C@H](C2CCCCC2)C[C@H](OCc2ccc(CO)cc2)O1	-2.3%	-51.0*	-17.4%	-15.4%	?	?
